Consider 30 compounds from PubChem BioAssay (Tox21).

The nature of experiment [1]: qHTS assay to identify small molecule agonists of the estrogen related receptor signaling pathway with the pleiotropic PPARgamma coactivator (PGC) (AID 1224823). The essentials: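 Luminescence from One-Glo reagent (30 min, room temperature) was read after 18 h compound treatment at 37 C of PGC/ERR cells plated 6 h beforehand; compounds delivered in DMSO by pin tool.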
In general terms: In qHTS, concentration-response curves come from the screen itself.

Experiment [2] is described as follows: qHTS assay to identify small molecule antagonists of the estrogen related receptor (ERR) signaling pathway from Tox21 library - cell viability counter screen (AID 1224834). Further: nearly all actives have a fitted effect of over 30% in size. Further: potency means the concentration at half of the fitted maximal effect. The essentials:
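Compounds in DMSO were pinned onto ERR cells that had been incubated for 6 h, and the plates were held at 37 C for 17.5 h. CellTiter-Fluor reagent was then added and fluorescence was measured after 30 min.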

The target in experiment [3] is Luciferin 4-monooxygenase (Photinus pyralis) (UniProt P08659). In words: qHTS assay to identify small molecule inhibitors of firefly luciferase (AID 1224835). Further: nearly all actives have a fitted effect of over 25% in size. Further: potency means the concentration at half of the fitted maximal effect. On activity change, negative = inhibition: series mostly up to about 120 µM. The essentials: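 Quantitative HTS format; KM concentrations of both substrates. Purified P. pyralis FLuc activity quantified from luminescence images.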
The nature of experiment [4]: qHTS assay to identify small molecule agonists of the constitutive androstane receptor (CAR) signaling pathway - cell viability counter screen (AID 1224836). Further: series mostly up to about 92 µM; nearly all actives have a fitted effect of over 45% in size. In outline: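 Cells were seeded and incubated 4 hrs. Compounds were added across 15 concentrations together with PK11195 at 0.75 uM final. Plates were incubated 23 hrs at 37 C. CellTiter-Fluor was added and fluorescence measured.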

A short description of experiment [5]: qHTS assay to identify small molecule antagonists of the constitutive androstane receptor (CAR) signaling pathway - cell viability counter screen (AID 1224837). Further: series mostly up to about 92 µM; nearly all actives have a fitted effect of over 45% in size. In outline: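 Cells are seeded, rested 4 hr at 37 C/5% CO2, dosed with compound (15-point series) and 50 nM CITCO, incubated a further 23 hr, and then CellTiter-Fluor reagent is added before fluorescence is read. The line is HepG2 with stable hCAR and CYP2B6-2.2kb.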

Experiment [6] addresses Nuclear receptor subfamily 1 group I member 3 (Homo sapiens) (UniProt Q14994). In words: qHTS assay to identify small molecule agonists of the constitutive androstane receptor (CAR) signaling pathway (AID 1224839). Further: nearly all actives have a fitted effect of over 15% in size. Further: potency means the concentration at half of the fitted maximal effect.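 On activation: HepG2 cells stably carrying human CAR and a CYP2B6 luciferase reporter; series mostly up to about 92 µM.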 In outline:
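Cells were plated and incubated 4 hrs, then dosed with compounds at 15 concentrations. PK11195 was added to 0.75 uM final. After 24 hrs at 37 C, luciferase luminescence was measured.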

Experiment [7] is described as follows: qHTS assay to identify small molecule antagonists of the estrogen related receptor signaling pathway with the pleiotropic PPARgamma coactivator (PGC) from Tox21 10K library - cell viability counter screen (AID 1224840; active means well fitted cell-killing curve with a large enough effect in the repeat runs, not every such curve was filed as active; further: nearly all actives have a fitted effect of over 40% in size). The essentials:
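Cell viability is measured by CellTiter-Fluor fluorescence in PGC/ERR cells that receive compounds after a 6-hour attachment period and are then incubated 17.5 hours at 37 C.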

Experiment [8] can be described thus: qHTS assay to identify small molecule antagonists of the estrogen related receptor signaling pathway with the pleiotropic PPARgamma coactivator (PGC) from Tox21 10K library (AID 1224841; call rule not given here; further: series mostly up to about 92 µM; actives are mostly falling curves and most rising ones were filed inactive; nearly all actives have a fitted effect of over 50% in size). In outline: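 Cells stably carrying the PGC/ERR reporter, seeded at 2,000 per well, received pin-transferred compounds 6 h post-plating. Exposure lasted 18 h at 37 C. Signal: One-Glo luminescence.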

Experiment [9] in a line: qHTS assay to identify small molecule agonists of the estrogen related receptor signaling pathway with the pleiotropic PPARgamma coactivator (PGC) from Tox21 10K library (AID 1224842). Further: nearly all actives have a fitted effect of over 15% in size. The essentials: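 PGC/ERR reporter cells (NTP line) were seeded 2,000 per well, rested 6 h at 37 C/5% CO2, then pin-dosed with compounds in DMSO for 18 h at 37 C; luciferase read by One-Glo luminescence after 30 min at room temperature.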

Experiment [10] concerns the target Nuclear receptor subfamily 1 group I member 3 (Homo sapiens) (UniProt Q14994). The experiment can be described thus: qHTS assay to identify small molecule antagonists of the constitutive androstane receptor (CAR) signaling pathway (AID 1224838).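 Further: HepG2 cells stably expressing hCAR with CYP2B6 luciferase reporter stimulated by CITCO; nearly all actives have a fitted effect of over 40% in size.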 In outline: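 Luminescence from a CYP2B6-2.2kb promoter reporter in hCAR-expressing HepG2 cells reflects CAR signaling. Cells received compounds at 15 concentrations and 50 nM CITCO (final), then incubated 24 h at 37 C/5% CO2.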

Records with an inconclusive call do not appear. A number with no mark means an inactive call. Calls of active or inactive are those of the source. Unless noted, the call rests on the fitted dose curve; in most records, active means well fitted curve in the direction sought with a large enough effect in the repeat runs; inconclusive means weak or mixed curves; inactive means no such curve, though single readings can be large; an effect the other way counts as inactive or inconclusive.
On the % scale 0 is the no-effect control and ±100 the full control effect.

Nuclear receptor subfamily 1 group I member 3 (Homo sapiens), sequence (Q14994 whole entry, looked up): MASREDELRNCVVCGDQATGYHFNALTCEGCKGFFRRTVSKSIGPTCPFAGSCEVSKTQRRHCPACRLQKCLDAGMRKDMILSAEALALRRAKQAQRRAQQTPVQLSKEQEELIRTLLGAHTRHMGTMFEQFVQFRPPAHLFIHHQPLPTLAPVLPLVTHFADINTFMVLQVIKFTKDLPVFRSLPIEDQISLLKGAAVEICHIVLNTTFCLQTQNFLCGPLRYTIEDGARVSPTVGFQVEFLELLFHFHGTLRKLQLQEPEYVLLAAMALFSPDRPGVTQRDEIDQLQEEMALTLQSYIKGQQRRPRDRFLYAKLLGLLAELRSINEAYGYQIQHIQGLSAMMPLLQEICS
Luciferin 4-monooxygenase (Photinus pyralis), sequence (P08659 whole entry, looked up): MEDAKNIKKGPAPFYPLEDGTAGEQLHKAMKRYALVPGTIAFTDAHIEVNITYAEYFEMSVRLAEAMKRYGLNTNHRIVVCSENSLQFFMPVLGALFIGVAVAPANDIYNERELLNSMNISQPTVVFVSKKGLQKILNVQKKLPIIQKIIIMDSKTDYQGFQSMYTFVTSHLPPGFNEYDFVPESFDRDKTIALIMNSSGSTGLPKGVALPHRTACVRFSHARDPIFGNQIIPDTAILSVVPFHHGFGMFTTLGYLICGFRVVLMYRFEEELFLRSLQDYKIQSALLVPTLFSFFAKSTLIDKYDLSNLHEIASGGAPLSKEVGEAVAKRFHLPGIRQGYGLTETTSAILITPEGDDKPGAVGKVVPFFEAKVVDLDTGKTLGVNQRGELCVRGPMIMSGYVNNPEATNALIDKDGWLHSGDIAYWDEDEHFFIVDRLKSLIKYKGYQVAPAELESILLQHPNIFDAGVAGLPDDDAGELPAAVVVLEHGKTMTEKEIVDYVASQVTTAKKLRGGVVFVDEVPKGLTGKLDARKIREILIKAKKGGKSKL

`C[C@H]1O[C@@H](n2cc(F)c(=O)[nH]c2=O)[C@H](O)[C@@H]1O`: the call in experiment [1], in [4], in experiment [5] and in experiment [7] was inactive. The Potency result in [2], in [3], in experiment [6], in experiment [8] and in [9] was “inactive” each time.

In the case of `CC(C)=CC(=O)O`, the Potency result in [2], in experiment [3], in [10] and in experiment [6] was “inactive” in each case. In addition, the result in experiment [4], in experiment [5] and in experiment [7] was inactive.

Turning to `NC(=O)c1ncn([C@@H]2O[C@H](CO)[C@@H](O)[C@H]2O)c1O`, the Potency result in experiment [2], in [3], in experiment [10] and in experiment [6] was “inactive” in each case. Besides, the outcome in experiment [4], in experiment [5] and in experiment [7] was inactive.

Take `N#CCc1ccccc1[N+](=O)[O-]`: the Potency entry in [2], in experiment [3], in [10] and in [6] was “inactive” throughout. The outcome in experiment [4], in experiment [5] and in [7] was inactive.

As for `Cn1cnc2c(=O)[nH]c(N)nc21`, the Potency entry in experiment [2], in [3], in experiment [10] and in experiment [6] was “inactive” in each case. In addition, the result in experiment [4], in experiment [5] and in experiment [7] was inactive.

Consider `C[C@H](O)C(=O)Nc1c(I)c(C(=O)NC(CO)CO)c(I)c(C(=O)NC(CO)CO)c1I`, for which the Potency result in experiment [2], in experiment [3], in experiment [10] and in [6] was “inactive” each time. In addition, the call in experiment [4], in experiment [5] and in experiment [7] was inactive.

As for `CC1=CCC2C(C1)C2(C)C` (configuration not stated), the Potency entry in experiment [2], in experiment [3], in experiment [10] and in experiment [6] was “inactive” in each case. The result in experiment [4], in experiment [5] and in [7] was inactive.

As for `CC/C=C\C#N`, the Potency result in [2], in experiment [3], in [10] and in [6] was “inactive” in each case. Moreover, the result in experiment [4], in experiment [5] and in experiment [7] was inactive.

Take `NCC[C@H](O)C(=O)N[C@@H]1C[C@H](N)[C@@H](O[C@H]2O[C@H](CN)[C@@H](O)[C@H](O)[C@H]2O)[C@H](O)[C@H]1O[C@H]1O[C@H](CO)[C@@H](O)[C@H](N)[C@H]1O`: the viability change, negative = cytotoxic in experiment [2] was 0.879% [at 0.349 µM]; in experiment [4], 2.17% [at 0.349 µM]; in experiment [7], 1.22% [at 0.349 µM]. The activity change, negative = inhibition in experiment [3] is -1.73% [at 0.435 µM]. In addition, the activity change, negative = cytotoxicity in [5] was 3.03% [at 0.349 µM]. In addition, the activity, negative = inhibition in experiment [10] is -4.74% [at 0.349 µM]. The activation in experiment [6] was 1.57% [at 0.349 µM].

On to `CCN1CCN(c2cc3c(cc2F)c(=O)c(C(=O)O)cn3C2CC2)CC1`, for which the Potency result in [2], in experiment [3], in experiment [10] and in [6] was “inactive” in each case. Also, the outcome in [4], in [5] and in experiment [7] was inactive.

Take `[O-][N+](=Nc1ccccc1)c1ccccc1`: the Potency result in experiment [2] and in [10] was “inactive” throughout. Moreover, the figures for the Potency in experiment [3] and in [6] were 11.3 µM (active) and 30.6 µM (active), respectively. Also, the compound was called inactive in [4], in [5] and in experiment [7].

For the compound `C=C[Si](OC)(OC)OC`, the Potency result in [2], in [3], in experiment [10] and in [6] was “inactive” in each case. Besides, the compound was classed as inactive in experiment [4], in experiment [5] and in experiment [7].

In the case of `CC(C)(C)OC(=O)N1C[C@@H](F)C[C@H]1C(=O)O`, the Potency result in [2], in experiment [3], in experiment [10] and in experiment [6] was “inactive” throughout. Moreover, the outcome in [4], in experiment [5] and in [7] was inactive.

Regarding `CCCCNc1ccccc1`, the Potency result in [2], in [3], in [10] and in experiment [6] was “inactive” in each case. In addition, the compound was classed as inactive in [4], in [5] and in [7].

`OCCCCCCO`: the Potency entry in [2], in experiment [3], in experiment [10] and in experiment [6] was “inactive” each time. Moreover, the compound was called inactive in experiment [4], in [5] and in experiment [7].

For `CCCC(=O)O[C@]1(C(=O)CCl)[C@@H](C)C[C@H]2[C@@H]3CCC4=CC(=O)C=C[C@]4(C)[C@@]3(F)C(=O)C[C@@]21C`, the Potency result in experiment [2], in experiment [3], in [10] and in experiment [6] was “inactive” in each case. In addition, the call in [4], in [5] and in experiment [7] was inactive.

In the case of `CCCCCOC(=O)Nc1nc(=O)n([C@@H]2O[C@H](C)[C@@H](O)[C@H]2O)cc1F`, the Potency result in experiment [2], in experiment [3], in experiment [10] and in experiment [6] was “inactive” throughout. Also, the result in experiment [4], in experiment [5] and in experiment [7] was inactive.

Regarding `CCN1CCCC1CNC(=O)c1cc(S(N)(=O)=O)ccc1OC` (configuration not stated), the Potency entry in [2], in experiment [3], in experiment [10] and in experiment [6] was “inactive” in each case. For the same compound, the compound was called inactive in [4], in [5] and in [7].

For the compound `Cc1nccn1CC1CCc2c(c3ccccc3n2C)C1=O` (configuration not stated), the Potency result in experiment [2], in experiment [3], in [10] and in [6] was “inactive” in each case. Moreover, the compound was classed as inactive in experiment [4], in experiment [5] and in experiment [7].

As for `C1C2OC2C2C1C1CC2C2OC12` (configuration not stated), the Potency entry in experiment [2], in experiment [3], in [10] and in experiment [6] was “inactive” in each case. Further, the result in experiment [4], in experiment [5] and in [7] was inactive.

`CCCOc1ccccc1-c1nc2n[nH]nc2c(=O)[nH]1`: the Potency result in experiment [2], in [3], in experiment [10] and in experiment [6] was “inactive” throughout. The compound was classed as inactive in [4], in experiment [5] and in experiment [7].

Consider `C=CCOCC(O)CS(=O)(=O)O` (configuration not stated), for which the Potency entry in experiment [2], in [3], in [10] and in experiment [6] was “inactive” throughout. The compound was called inactive in experiment [4], in [5] and in experiment [7].

Consider `C#CC(O)CCCCC` (configuration not stated), for which the Potency result in experiment [2], in [3], in [10] and in [6] was “inactive” each time. Moreover, the compound was called inactive in experiment [4], in experiment [5] and in [7].

For `OCC(CO)(CO)COCC(CO)(CO)CO`, the Potency entry in experiment [2], in [3], in experiment [10] and in experiment [6] was “inactive” each time. The outcome in experiment [4], in [5] and in experiment [7] was inactive.

On to `COCCOC(=O)CC#N`, for which the Potency result in experiment [2], in [3], in experiment [10] and in [6] was “inactive” in each case. For the same compound, the outcome in experiment [4], in [5] and in experiment [7] was inactive.

With `CCCCCN(CCCCC)C(=O)C(CCC(=O)O)NC(=O)c1ccc(Cl)c(Cl)c1` (configuration not stated), the Potency result in [2], in experiment [3], in [10] and in [6] was “inactive” throughout. Moreover, the result in experiment [4], in experiment [5] and in experiment [7] was inactive.

For the compound `c1cc(CN2CCCCC2)cc(OCCCNc2nc3ccccc3s2)c1`, the result in experiment [1] and in experiment [7] was inactive. Moreover, the Potency in [2] was 29.8 µM (active). The Potency result in experiment [3], in [10], in [6], in experiment [8] and in [9] was “inactive” each time.

Regarding `COc1cccc(OC)c1`, the Potency result in [2], in experiment [3], in [10] and in experiment [6] was “inactive” each time. The compound was classed as inactive in experiment [4], in experiment [5] and in experiment [7].

Regarding `O=[N+]([O-])c1ccc(CCO)cc1`, the Potency result in [2], in experiment [3], in experiment [10] and in experiment [6] was “inactive” in each case. Further, the outcome in experiment [4], in experiment [5] and in experiment [7] was inactive.

Consider `CSc1nc(NC2CC2)nc(NC(C)(C)C)n1`, for which the Potency entry in [2], in experiment [3] and in experiment [10] was “inactive” throughout. Also, the compound was classed as inactive in experiment [4] and in experiment [5]. The Potency in experiment [6] is 17.2 µM (active).
